Shown are actives, neighbours in structure and some others; about 2.1% of the full set was active somewhere.
M18AAP inhibitor – PfM18AAP enzyme inhibition | AID 1822 | recombinant PfM18AAP, H-Glu-NHMec fluorogenic cleavage | 290,000 tested, 1.2% active | inhibition, % at 7.35 µM;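 active = inhibition above the campaign mean inhibition over all tested compounds plus 3 SD, cut at about 28% in these data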
Fh CTSL1 inh – blocks F. hepatica cathepsin L1 in PFM18AAP counter-screen | recombinant F. hepatica cathepsin L1, Z-Leu-Arg-MCA fluorescence | inhibition, % at 5.96 µM | 300,000 tested, 0.49% active | AID 1906;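 active = inhibition above the mean of all tested compounds plus 3 SD, set per screening campaign, cut at about 17% in these data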
Rin1 Abl inh – blocks binding of human Rin1 to Abl | P00519+Q13671 | TR-FRET Rin1/Abl binding, biochemical | inhibition, % at 7.35 µM | 360,000 tested, 0.4% active | AID 588664; in the data active = inhibition above about 5%, passing the limit was not always enough
Target sequence (P00519 whole entry, looked up): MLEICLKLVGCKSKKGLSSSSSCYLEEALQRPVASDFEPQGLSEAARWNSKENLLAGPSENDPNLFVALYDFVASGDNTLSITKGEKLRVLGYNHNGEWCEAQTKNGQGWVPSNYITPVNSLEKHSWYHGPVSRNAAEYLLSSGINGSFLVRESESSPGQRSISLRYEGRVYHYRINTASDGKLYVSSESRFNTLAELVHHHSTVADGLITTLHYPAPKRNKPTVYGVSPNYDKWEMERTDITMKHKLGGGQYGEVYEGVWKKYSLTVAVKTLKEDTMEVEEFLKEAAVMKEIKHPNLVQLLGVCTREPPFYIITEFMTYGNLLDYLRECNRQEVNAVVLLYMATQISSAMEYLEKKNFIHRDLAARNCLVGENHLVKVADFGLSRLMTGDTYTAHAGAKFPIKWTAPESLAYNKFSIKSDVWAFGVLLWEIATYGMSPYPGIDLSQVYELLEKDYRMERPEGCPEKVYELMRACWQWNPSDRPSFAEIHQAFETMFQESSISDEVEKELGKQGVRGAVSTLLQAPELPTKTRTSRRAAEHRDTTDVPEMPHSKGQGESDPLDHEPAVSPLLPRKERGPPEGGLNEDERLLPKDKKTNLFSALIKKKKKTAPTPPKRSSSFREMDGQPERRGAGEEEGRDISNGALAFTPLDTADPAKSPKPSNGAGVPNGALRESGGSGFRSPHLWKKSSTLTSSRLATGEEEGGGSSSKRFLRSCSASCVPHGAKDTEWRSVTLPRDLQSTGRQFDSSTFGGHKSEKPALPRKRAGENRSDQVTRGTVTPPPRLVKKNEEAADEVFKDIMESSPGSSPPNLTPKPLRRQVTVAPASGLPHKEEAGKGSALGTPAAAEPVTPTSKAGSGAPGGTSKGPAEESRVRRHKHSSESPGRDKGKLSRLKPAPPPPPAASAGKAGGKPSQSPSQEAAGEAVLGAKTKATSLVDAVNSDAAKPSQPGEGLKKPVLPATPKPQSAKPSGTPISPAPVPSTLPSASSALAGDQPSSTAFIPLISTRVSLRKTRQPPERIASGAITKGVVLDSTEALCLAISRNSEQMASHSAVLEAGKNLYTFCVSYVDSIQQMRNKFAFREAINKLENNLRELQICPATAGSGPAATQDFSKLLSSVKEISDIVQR
Target sequence (Q13671 whole entry, looked up): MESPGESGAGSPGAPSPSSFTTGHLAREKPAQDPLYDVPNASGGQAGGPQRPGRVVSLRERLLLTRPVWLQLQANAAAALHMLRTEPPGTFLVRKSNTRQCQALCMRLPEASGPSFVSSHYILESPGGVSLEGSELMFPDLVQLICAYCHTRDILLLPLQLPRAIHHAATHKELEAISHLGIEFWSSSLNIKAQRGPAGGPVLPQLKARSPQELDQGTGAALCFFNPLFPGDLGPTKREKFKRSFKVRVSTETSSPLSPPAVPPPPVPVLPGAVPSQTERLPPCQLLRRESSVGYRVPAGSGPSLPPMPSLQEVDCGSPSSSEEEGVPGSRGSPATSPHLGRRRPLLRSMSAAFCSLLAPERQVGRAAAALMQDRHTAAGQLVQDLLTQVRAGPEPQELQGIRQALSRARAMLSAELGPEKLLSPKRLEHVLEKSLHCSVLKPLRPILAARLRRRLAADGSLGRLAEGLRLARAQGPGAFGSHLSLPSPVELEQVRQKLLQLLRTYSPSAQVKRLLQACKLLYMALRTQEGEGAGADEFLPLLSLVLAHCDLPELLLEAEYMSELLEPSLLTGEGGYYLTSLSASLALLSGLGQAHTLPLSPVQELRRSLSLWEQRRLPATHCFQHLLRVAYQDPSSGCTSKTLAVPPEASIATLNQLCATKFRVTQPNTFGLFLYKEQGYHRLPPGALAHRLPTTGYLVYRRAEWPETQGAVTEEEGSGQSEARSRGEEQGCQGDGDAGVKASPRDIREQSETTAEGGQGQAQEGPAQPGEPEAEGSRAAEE
Calb FLC – C. albicans growth modulation with fluconazole. C. albicans CaCi-2 (fluconazole-resistant clinical isolate) + fluconazole, Alamar Blue growth, 48 h. growth inhibition, % (concentration not given with the values). 300,000 tested, 0.57% active. AID 1979;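 active = growth inhibition above about 58% in most replicates, limit read from the data, passing the limit was not always enough; inconclusive = exactly half the replicates above a set limit; inactive = most replicates below a set limit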;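 also: all wells also contain fluconazole at 8 µg/ml as a sub-toxic cotreatment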
Rin1-Abl confirm – confirmation of inhibitors of human Rin1-Abl interaction. inhibition, % at 7.35 µM. TR-FRET Rin1-Abl binding, purified proteins. AID 602124. 1,300 tested, 49% active. shares compounds with Rin1 Abl inh
GFP quencher – GFP fluorescence interference artifact; shares compounds with Rin1 Abl inh; inhibitors/quenchers counterscreen; inhibition, % at 6.75 µM; 1,300 tested, 8.5% active; AID 602125;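 also: ABL1-eGFP fusion protein alone without its partner RIN1-SBP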
GFP quench DR – GFP fluorescence interference dose response. GFP fluorescence interference/quenching counterscreen. 230 tested, under 10 active. shares compounds with Rin1 Abl inh. IC50, µM; call rule not given here;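 also: ABL1-eGFP fusion protein alone without its RIN1 binding partner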
Hits are given with their value; – = inactive; ? = inconclusive; · = no result given. Rule as the data show it, unless noted: active = inhibition above about 6.5%; inactive = the rest.

SMILES	M18AAP inhibitor	Fh CTSL1 inh	Rin1 Abl inh	Calb FLC	Rin1-Abl confirm	GFP quencher	others
COCc1cc(CN2CCCC2)c(O)c2ncccc12	–	–	22.1	–	–	–
CCc1nc(SCC(=O)Nc2nnc(C(C)C)s2)n[nH]1	·	·	–	·	·	·
COc1ccc(CNC(=O)C2=C(C)C(=O)OC23CCC(C)CC3)cc1 (centres undefined)	–	–	7.4	–	–	–
CC1=C(O)C(=O)C(C2=C(O)C(=O)C(C)=C(O)C2=O)=C(O)C1=O	·	·	46.5	·	37.4	27.7
CCN1/C(=C/C=C/c2sc3ccccc3[n+]2CC)Sc2ccccc21	·	–	–	–	·	·
O=C(COc1ccc(Cl)cc1Br)OCC(=O)c1ccc[nH]1	·	·	8.3	·	–	–
Cc1ccc(Cl)cc1S(=O)(=O)N1CCC(C(=O)NC2CCN(Cc3ccccc3)CC2)CC1	–	–	15.5	–	–	–
O=C(NCc1ccco1)N1c2ccccc2Sc2ccccc21	–	–	–	–	·	·
COc1ccc(C=O)cc1OS(=O)(=O)c1ccc(NC(C)=O)cc1	–	–	8.5	–	–	–
Oc1ccc(/C=N/Nc2ncnc3c2ncn3Cc2ccccc2)cc1O	39	–	12	–	11	9.1
O=[N+]([O-])c1ccc(NN=Cc2ccccc2O)nc1	·	·	–	·	·	·
CCOc1ccc(N=c2scc(-c3ccccc3)n2CCO)cc1	–	–	–	–	·	·
Cc1ccc(C)c(SCC(=O)OCC(=O)Nc2ncc(C(F)(F)F)cc2Cl)c1	–	–	9.1	–	–	–
O=C(CCNC(=O)c1ccco1)Nc1ccccc1OC(F)F	–	–	–	–	·	·
CC(C)(C)n1ncc2c(=O)n(Cc3cccc(Cl)c3)cnc21	–	–	7.6	–	–	–
O=C(Nc1nc2c(F)cc(F)cc2s1)c1ccccn1	–	–	–	–	·	·
O=C(Cn1nc2n(c1=O)-c1ccccc1SC2)N/N=C/c1cccs1	–	–	–	–	·	·
O=C1[C@@H]2[C@H](C(=O)N1CC(O)COCc1ccccc1)C1C=C[C@H]2C1 (some centres undefined)	·	·	–	·	·	·
CCc1cccc(NC(=O)CCCCCC2NC(=O)NC2C)c1 (centres undefined)	–	–	96.9	–	99.5	–	GFP quench DR=–
CC(C)(C)NC(=O)NC(=O)COC(=O)c1cc(=O)[nH]c2ccccc12	–	–	–	–	·	·
C=C(C)c1cccc(C(C)(C)NC(=O)Nc2ccc(C(C)=O)cc2)c1	–	–	–	–	·	·
CC1(C(=O)Nc2cccc(NS(C)(=O)=O)c2)Cc2c(-c3cccc(C(N)=O)c3)ccnc2O1 (centres undefined)	·	·	–	·	·	·
CCOC(=O)N1CCC(N2C(=O)c3ccccc3C2Nc2ccc(S(=O)(=O)N(CC)CC)cc2)CC1 (centres undefined)	–	–	10.6	–	10.0	–
Cc1ccccc1OCC(=O)NCCNC(=O)c1ccccn1	–	–	14.8	–	–	–
COc1ccc(OC)c(CCNC(=O)c2ccccc2NC(=O)C2=C(C)OCCS2)c1	–	–	–	–	·	·
SMILES	M18AAP inhibitor	Fh CTSL1 inh	Rin1 Abl inh	Calb FLC	Rin1-Abl confirm	GFP quencher	others
COCCCNCC(O)COc1ccccc1F (centres undefined)	–	–	–	–	·	·
CC(C)c1nc2oc3c(=O)[nH]cnc3c2c2c1CCC2	–	–	7.8	–	12.9	–
Cc1ccc(-n2c(SCc3cc(=O)n4ccsc4n3)nnc2-c2cccnc2)c(C)c1	–	–	16.6	–	19.2	–	GFP quench DR=–
CCOc1ccc(N(C(=O)c2snc(C(N)=O)c2N)C(C(=O)NC2CCCC2)c2ccncc2)cc1 (centres undefined)	–	–	7.6	–	–	–
CCN1C/C(=C/c2ccc(OC)c(O)c2)C(=O)/C(=C/c2ccc(OC)c(O)c2)C1	–	–	–	–	·	·
O=C(COc1ccc(F)cc1)NCC1(N2CCOCC2)CCCCC1	·	·	11	·	–	–
NNC(=O)CNC(=O)CNS(=O)(=O)c1ccccc1	–	–	–	–	·	·
CC(=O)c1cc2c(cc1NC(=O)c1ccccc1C)OCO2	–	–	·	–	·	·
O=C(Nc1ccccc1)Nc1cc(Cl)cc(Cl)c1	–	–	–	–	·	·
CN=c1scc(-c2ccc([N+](=O)[O-])cc2)n1/N=C/c1ccco1	–	–	–	–	·	·
c1ccc(CNc2ncn[nH]2)cc1	·	·	–	·	·	·
N#CCCN(C(=O)COc1ccc(Br)cc1F)c1ccc(F)cc1	–	–	–	–	·	·
CCc1ccccc1NC(=O)c1ccc2nc(N3CCOCC3)sc2c1	–	–	–	–	·	·
COCCNC(=O)CS(=O)Cc1nc(-c2ccccc2C)oc1C (centres undefined)	–	–	11.7	–	–	–
Cc1cc(OCc2cc(C(=O)N(Cc3nccn3C)C(C)C)no2)cc(C)c1Cl	–	–	–	–	·	·
O=C(CCN1CCN(c2ccccc2)CC1)N/N=C/c1ccc(O)c(O)c1O	–	·	18.7	113.8	50.6	13.2
CCOC(=O)N1CCC(Nc2cc(C)nc3c(-c4ccccc4OC)c(C)nn23)CC1	–	–	6.2	–	–	–
O=c1[nH][nH]c2cc(=O)n(-c3cccc(C(F)(F)F)c3)nc12	–	–	–	–	·	·
Cc1ccc(/C=C/C2=Cc3c(sc(NC(=O)CSc4n[nH]c(N)n4)c3C#N)C(C)(C)C2)o1	–	–	·	–	·	·
CCOC(=O)C1CCCN(C(=O)c2cc(S(=O)(=O)N(C)C)ccc2N2CCCC2)C1 (centres undefined)	·	–	–	–	·	·
Cc1sc(-n2c(C)cc(/C=C3\SC(=S)NC3=O)c2C)c(C#N)c1C	–	–	–	–	·	·
OCCN(CCO)c1ncnc2c1sc1nc(N3CCOCC3)c3c(c12)CCCC3	–	–	11	–	8.3	–
COc1ccc2ncccc2c1Cc1c(OC)ccc2ncccc12	·	·	–	·	·	·
CC1=NN(c2ccc(C(=O)O)cc2)C(=O)/C1=C\c1ccc(OC(=O)c2cccs2)cc1	–	–	10.5	–	–	–
CC(=O)OC[C@H]1O[C@@H](n2ccc(=O)[nH]c2=S)C(OC(C)=O)C1OC(C)=O (some centres undefined)	–	–	12.2	–	9.3	–
CC1=NN(c2ccccc2)C(=O)/C1=C/c1ccc(Cl)cc1	–	·	12.4	–	–	–
Cn1cccc1Cc1nnc(SCC(=O)Nc2ccc3c(c2)OCO3)n1CCc1ccccc1	–	–	–	–	·	·
OC[C@@H]1CN(Cc2ccc(Cl)cc2)C[C@H](n2cnc3c(NC4CC4)ncnc32)O1	·	·	17.4	·	20.1	–	GFP quench DR=–
CCCOc1ccc(/C(O)=C2/C(=O)C(=O)N(CCOC)C2c2cccnc2)cc1 (centres undefined)	–	–	·	–	·	·

High-throughput results (PubChem BioAssay)
